Compound activity from PubChem BioAssay.
An excerpt weighted towards active compounds, which were near 8.7% of everything screened.
TNAP act mid DEA: human TNAP enzyme activators, primary screen, biochemical, luminescent, intermediate phosphate acceptor level. Alkaline phosphatase, tissue-nonspecific isozyme (Homo sapiens), P05186. purified TNAP, CDP-star luminescence, 100 mM DEA, 30 min; stronger effect = higher value; scale: 0 levamisole-inhibited, 1 vehicle-only enzyme. activation factor at 20 µM. 64,000 tested, under 10 active;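 active = activation factor of at least 2 at 20 µM, relative to controls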
Smad3 inh: Smad3/FoxH1 peptide binding inhibitors, primary screen, biochemical, TR-FRET; Mothers against decapentaplegic homolog 3 (Homo sapiens), P84022; TR-FRET Smad3/Dy647-FoxH1 peptide binding, europium anti-His; inhibition, % at 25 µM; 0.29% of 88,000 active;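 active = compounds that reduce the energy-transfer binding signal between the protein and its labelled peptide by more than half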;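 also: 0% = Smad3 plus labelled peptide maximal FRET and 100% = peptide-only background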
Target sequence (P84022 whole entry, looked up): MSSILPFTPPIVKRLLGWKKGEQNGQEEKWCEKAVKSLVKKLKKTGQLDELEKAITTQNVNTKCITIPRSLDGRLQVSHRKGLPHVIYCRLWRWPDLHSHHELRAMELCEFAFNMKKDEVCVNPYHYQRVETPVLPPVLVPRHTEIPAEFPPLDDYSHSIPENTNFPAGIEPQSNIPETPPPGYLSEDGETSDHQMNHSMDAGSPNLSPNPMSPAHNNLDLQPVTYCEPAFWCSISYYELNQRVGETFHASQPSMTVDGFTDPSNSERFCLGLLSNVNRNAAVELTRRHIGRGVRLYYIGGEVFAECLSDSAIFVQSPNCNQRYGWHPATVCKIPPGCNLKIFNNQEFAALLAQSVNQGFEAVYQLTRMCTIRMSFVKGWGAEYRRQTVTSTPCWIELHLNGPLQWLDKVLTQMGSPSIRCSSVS
PostGolgi ctrl: growth inhibition of yeast control strain, primary screen, counter-screen for post-Golgi transport modulator project | inhibition, % at 10 µM | efflux-deficient yeast background strain, growth absorbance A615, 16 h | 5% of 98,000 active
Cav32 inh: Cav3.2 calcium influx blockers – cell-based, Fluo-4 calcium fluorescence, FDSS, MLSMR library, primary screen. Voltage-dependent T-type calcium channel subunit alpha-1H (Homo sapiens), O95180. Cav3.2-expressing cells; stronger effect = lower value. B-score at 10 µM. 4% of 100,000 active;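 active = single-dose well whose peak fluorescence ratio is a statistical outlier from its plate by either plate-standardised score or position-corrected B-score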
PostGolgi yeast: phenotypic screen on post-Golgi transport, primary screen; post-Golgi transport phenotypic cell assay; inhibition, % at 10 µM; 0.9% of 98,000 active;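 also: yeast cells grown in 1536-well plates; yeast grown about 18 h at 30C before absorbance read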
hDAT+cocaine: changed hDAT dopamine uptake under cocaine IC80, either direction, primary screen, cocaine antagonist project, cell-based, LLC-PK1 hDAT, [14C]-dopamine uptake, MLSMR; Sodium-dependent dopamine transporter (Homo sapiens), Q01959; LLC-PK1 hDAT cells, [14C]-dopamine uptake with cocaine IC80; actives deviate in either direction; B-score at 10 µM; 1.3% of 110,000 active;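 active = Z score or B-score, a plate-position-corrected score, falls beyond the plate's 99.7% confidence bounds, in either direction; inactive = both scores lie inside the 99.7% bounds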;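 also: scored against the spread of the other compound wells on the same plate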
An asterisk follows results filed as active; / = no result given. Rule as the data show it, unless noted: active = inhibition above about 30%; inactive = the rest.

SMILES	TNAP act mid DEA	Smad3 inh	PostGolgi ctrl	Cav32 inh	PostGolgi yeast	hDAT+cocaine
Cc1ccc(S(=O)(=O)N/N=C2/CC(c3ccccc3)Oc3ccccc32)cc1[N+](=O)[O-] (stereo not given)	/	/	36*	-0.59	-8	-1.1
CCOC(=O)CNS(=O)(=O)c1c(C)noc1C	0.9	-25	-1	-0.46	8	-0.69
Cc1cccc(NC(=O)c2nc[nH]c2C(=O)N[C@@H](Cc2ccccc2)C(=O)OC(C)(C)C)c1	/	/	/	0.094	/	0.81
c1ccc(-c2noc(CSc3nnnn3C3CCCCC3)n2)cc1	1	4	18	-5.7*	2	0.4
Clc1ccc(Nc2ccc(-n3ccnc3)nn2)cc1Cl	/	/	34*	-0.44	9	0.1
COc1ccc2c(c1OC)C(=O)N1c3cccc(Cl)c3C(=O)OC21 (stereo not given)	0.9	7	-2	-4.3*	0	0.27
CN(C)c1ccc(/C=N/NC(=S)NCc2ccccc2)cc1	/	/	11	-0.32	-3	-0.51
Cc1ccccc1NC(=O)C(=O)NCc1ccccn1	/	/	6	-4.5*	-2	-1.6
Cc1ccc(-n2nc(C(=O)N3CCOCC3)cc2-c2ccc(Cl)cc2)cc1	/	/	41*	-1.8	14	0.99
O=C(CN(C(=O)CCC(=O)Nc1nccs1)c1ccc(F)cc1)NCc1ccco1	1	12	32*	/	0	-2.8*
CN1/C(=C/C(=O)c2nc(S(C)(=O)=O)ncc2Cl)C(C)(C)c2ccccc21	0.8	-2	60*	1	16	0.022
O=C(c1cn(-c2ccccc2)nc1-c1cccs1)N1CCN(c2ccccc2)CC1	/	8	44*	-3.7	-1	0.19
COc1ccc(CCNS(=O)(=O)c2ccc3c(c2)oc(=O)n3C)cc1OC	0.9	0	12	0.34	4	/
CCOC(=O)c1sc(C)c2c1NC(c1ccc(N(C)C)cc1)NC2=O (stereo not given)	/	-3	19	-3.6*	7	0.059
CCCOc1cc(C)c(Cl)cc1S(=O)(=O)N(CC)CC	/	-8	/	-3.8*	/	-0.62
CN1CCN(Cc2cccc(Oc3ccccc3)c2)CC1	/	-18	1	-0.92	21	0.49
C=CCn1c(SCn2nnc3ccccc3c2=O)nnc1C1CCCCC1	0.9	2	32*	-0.34	-7	-0.023
COc1ccc(-c2cc(NCCc3ccncc3)n3ncnc3n2)cc1	1	7	2	2.1	2	-0.0035
CCOC(=O)C1CCN(C(=O)N2CCOCC2)CC1	0.9	0	5	0.36	2	0.2
COc1ccc(C(=O)NCc2ccccn2)cc1	/	-7	/	0.6	/	0.73
Cc1cccc(N2CCN(C(=O)C(Cc3ccccc3)n3cccc3)CC2)c1C (stereo not given)	/	4	14	-4.7*	-3	-0.12
COc1ccc(Cl)cc1NC(=O)c1cnc2sccn2c1=O	0.9	-9	6	0.8	-2	-0.26
CC(C)(C)C1CCC(=NNS(=O)(=O)c2ccc(Br)cc2)CC1 (stereo not given)	/	3	/	-1.1	/	-0.23
Cc1ccn2c(-c3csc(NCc4ccccc4)n3)c(C)nc2c1	/	3	/	0.89	/	2.9*
Cn1c(COc2ccccc2)nnc1SCc1nc2ccccc2[nH]1	1.1	94*	17	0.18	1	-0.51
SMILES	TNAP act mid DEA	Smad3 inh	PostGolgi ctrl	Cav32 inh	PostGolgi yeast	hDAT+cocaine
CCC(c1nnnn1C(C)(C)CC)N(CCCO)Cc1cc2cccc(C)c2[nH]c1=O (stereo not given)	0.8	3	13	/	-17	1.1
CCCCn1c(=O)n(C)c(=O)c2c3c(sc21)COC(C)(C)C3	0.9	-5	3	/	0	0.55
COc1ccc2c(c1)c(=O)c(C(=O)c1ccccc1)cn2Cc1ccc(C)cc1	/	/	/	-5.5*	/	-0.72
Cn1c(=O)[nH]c(=O)c2c1nc(Br)n2CCSc1nnnn1-c1ccccc1	0.9	3	10	/	-5	0.74
CCOC(=O)c1ccc(NC(=O)CSc2nc3c(c(=O)n2CC)SC(C)C3)cc1 (stereo not given)	0.9	-5	14	-0.81	11	0.51
Cc1cccc(NC(=O)Nc2ccc(C#N)cc2)n1	1	-4	-5	0.61	-8	-0.24
CC(=O)C1C(c2ccccc2Cl)NC(=O)NC1(O)C(F)(F)F (stereo not given)	1	6	22	/	7	-0.69
Cc1ccc(N2CC(C(N)=O)CC2=O)cc1C (stereo not given)	1	12	6	-2.1	3	-0.14
CN(C(=O)c1ccccc1)c1ccc(OCC(=O)NC2CCS(=O)(=O)C2)cc1 (stereo not given)	1	11	-1	0.39	1	1.3
O=C(Nc1c2c(nn1-c1ccc(F)cc1)CSC2)c1ccc(S(=O)(=O)N2CCOCC2)cc1	0.9	8	8	-5.6*	10	0.88
c1ccc(-c2n[nH]c(-c3ccccc3)c2-c2nc3ccccc3[nH]2)cc1	/	10	13	-5.2*	8	1.7
Cc1cc(C)cc(NC(=O)C2(c3ccccc3)CC2(Cl)Cl)c1 (stereo not given)	/	/	28	-6.1*	11	-0.89
O=C(Nc1cccc(F)c1)N(Cc1ccc(Cl)cc1)CC(O)C(F)(F)F (stereo not given)	/	/	58*	-7.2*	13	0.2
CCN1C(=O)C(C(=O)Nc2ccc(OC)cc2)C2CC1(C)Oc1ccccc12 (stereo not given)	0.9	6	16	-2.3	-4	0.051
CSc1nc(N)nc(SCCS(=O)(=O)c2ccc(Cl)cc2)c1C#N	0.9	3	58*	-0.52	2	6.1*
c1ccc(-c2nc3cnccn3c2Nc2ccc3c(c2)OCCO3)cc1	0.9	/	10	-1.3	4	2.5*
COc1ccc(OC)c(NC(=O)C(=O)/C=C(\O)c2cc(OC)ccc2OC)c1	/	/	30*	-5.2*	11	-0.039
O=c1ccn(-c2cccc(C(F)(F)F)c2)nc1-c1ccn(-c2ccccc2)n1	/	/	18	-5.7*	11	0.46
CCOc1ccc(C2C(C(=O)c3ccco3)=C(O)C(=O)N2Cc2cccnc2)cc1 (stereo not given)	1	14	1	-0.52	-1	-0.89
O=C(c1ccc(CN2CCOCC2)cc1)N1CCC(Cc2ccccc2)CC1	0.9	-4	4	0.024	-3	2.1
Cc1ccccc1Cn1ccc(NC(=O)CCSc2nc(-c3ccco3)cc(C(F)(F)F)n2)n1	0.8	-1	54*	/	10	0.14
O=C(CC(C(=O)O)C1CCCO1)Nc1cccc(C(F)(F)F)c1 (stereo not given)	0.9	2	18	-0.22	-5	-1.2
O=C(Nc1ccncc1)c1cc(F)cc(F)c1	/	-2	3	0.16	-2	0.07
